The record followed here is PubChem BioAssay (NCI).

Structures are written as SMILES. About 83,000 compounds went through this panel and 20% of them were active in at least one assay; those are over-represented in the sample as a whole.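 Single-concentration screen, 48 h exposure, 96-well plates. Endpoint: percent growth. Below 10 = active.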 Unmarked numbers belong to inactive results.

The first assay has as its system SNB-75 CNS. Kind of assay: NCI-60 one-dose screen, 48 h (100 = growth as untreated, 0 = no growth, -100 = all killed). As to conditions: 10 µM unless noted.
For the compound `Nc1nc(Cl)cc(Cl)n1`, the growth was 91.4%.

As to `CCCCCCCCCCCCCCCCOc1ccccc1NC(=O)CC(C)=O`, the growth is 93.2%.

`Cc1cc(Cc2ccccc2)c(O)c(Cc2ccccc2)c1`: the growth is 75.5%.

Turning to `Nc1cc(N)ncn1`, the growth is 88.9%.

For the compound `CC(C)(C)NCCC(O)c1cc(C(F)(F)F)nc2c(C(F)(F)F)cccc12` (centres undefined), the growth was 78.2%.

Consider `C=C(OC(C)=O)c1ccccc1`, for which the growth is 98%.

As for `O=Cc1c(O)c2ccccc2[nH]c1=O`, the growth was 77.9%.

`CN=S(=O)(OCCCCCOS(=O)(=NC)c1ccc(C)cc1)c1ccc(C)cc1` (centres undefined): the growth was 77.1%.

Take `CCOC(=O)c1c(C)[nH]c(C)c1C=O`: the growth was 94.2%.

`O=C(NCc1ccccc1)/C(=C/c1ccccc1)NC(=O)c1ccccc1`: the growth was 98.1%.

As to `O=c1cc(Cl)nc2ccccn12`, the growth is 109%.

Take `Oc1cc(O)c2c(c1)O[C@H](c1ccc(O)c(O)c1)[C@@H](O)C2`: the growth is 83.6%.

Consider `CCOP(=O)(NC(c1ccccc1)c1ccccc1)OCC`, for which the growth was 88.7%.

Turning to `Cc1ccc2nc(N)nnc2c1`, the growth was 90.5%.

With `Cc1ccc(S(N)(=O)=O)cc1Cl`, the growth is 91.8%.

For `Nc1cc2ccccc2c(O)c1O`, the growth was 90.4%.

On to `CC(C)N1CC(=O)N2CSCC2C1=O` (centres undefined), for which the growth is 99.3%.

Turning to `CCOC(=N)CC(=O)Nc1cccc(C)c1Cl`, the growth is 86%.

Consider `Cc1cc2c(C(C)C)c(O)c(O)c(C=Nc3ccccc3[N+](=O)[O-])c2c(O)c1-c1c(C)cc2c(C(C)C)c(O)c(O)c(C=Nc3ccccc3[N+](=O)[O-])c2c1O`, for which the growth was 78%.

In the case of `Cc1cc(C(=O)NN)c(C#N)c(=O)[nH]1`, the growth is 84.6%.

On to `COC1OC(CO)C(OC)C(O)C1O` (centres undefined), for which the growth is 103%.

For `CCOC(=O)/C(O)=C(\C=N\C(=S)Nc1ccc(Cl)c(Cl)c1)C(=O)OCC`, the growth is 82%.

On to `O=C(c1ccccc1)c1ccc(-c2ccc(O)cc2)cc1`, for which the growth is 43.5%.

With `CC(=O)C1C(=O)C(=O)N(c2cccc([N+](=O)[O-])c2)C1=O` (centres undefined), the growth was 93.9%.

As to `CCOC(OCC)C(=O)c1ccccc1`, the growth was 94.1%.

In the case of `Cc1ccc(O)c(N)c1`, the growth is 87.7%.

Take `COC(=O)c1ccccc1C(=O)c1c(C)cc(C)cc1C`: the growth was 96.5%.

In the case of `COc1cc(-c2ccc(NC(=O)CC(C)=O)c(OC)c2)ccc1NC(=O)CC(C)=O`, the growth is 82.2%.

Consider `Oc1cccc(CNC2CCCCC2)c1`, for which the growth is 90.4%.

`COc1ccc(C(=O)C(=O)c2ccccc2)cc1`: the growth was 104%.

Regarding `CSc1cnc2ccccc2n1`, the growth is 107%.

On to `Nc1ccc2c(c1)Cc1cc(N)c(N)cc1-2`, for which the growth is 96%.

For the compound `CCCCN(C(=O)CC)c1ccccc1`, the growth is 89.8%.

Take `Nc1c(Br)cc(O)c2c1C(=O)c1ccccc1C2=O`: the growth is 110%.

As for `CC(=O)N(C(C)=O)c1ccc(C)cc1`, the growth was 89.1%.

Regarding `Cc1cc(CC(=O)NCCO)n(CCO)c(=O)c1`, the growth is 95.3%.

For `CCOC(=O)c1ccc(NC(C)=O)o1`, the growth was 94.3%.

The test system of the next assay is SNB-19 CNS. The description is as above. Particulars: 10 µM unless noted.
`Nc1nc(Cl)cc(Cl)n1`: the growth is 113%.

`CCCCCCCCCCCCCCCCOc1ccccc1NC(=O)CC(C)=O`: the growth is 104%.

For the compound `Cc1cc(Cc2ccccc2)c(O)c(Cc2ccccc2)c1`, the growth is 102%.

`Nc1cc(N)ncn1`: the growth was 96.1%.

In the case of `CC(C)(C)NCCC(O)c1cc(C(F)(F)F)nc2c(C(F)(F)F)cccc12` (centres undefined), the growth was 87.2%.

For the compound `C=C(OC(C)=O)c1ccccc1`, the growth is 106%.

With `O=Cc1c(O)c2ccccc2[nH]c1=O`, the growth is 104%.

Take `CN=S(=O)(OCCCCCOS(=O)(=NC)c1ccc(C)cc1)c1ccc(C)cc1` (centres undefined): the growth is 97.3%.

For the compound `CCOC(=O)c1c(C)[nH]c(C)c1C=O`, the growth is 97.1%.

As for `O=C(NCc1ccccc1)/C(=C/c1ccccc1)NC(=O)c1ccccc1`, the growth is 97.1%.

With `O=c1cc(Cl)nc2ccccn12`, the growth is 103%.

For the compound `Oc1cc(O)c2c(c1)O[C@H](c1ccc(O)c(O)c1)[C@@H](O)C2`, the growth is 101%.

Regarding `CCOP(=O)(NC(c1ccccc1)c1ccccc1)OCC`, the growth is 102%.

Take `Cc1ccc2nc(N)nnc2c1`: the growth is 102%.

For the compound `Cc1ccc(S(N)(=O)=O)cc1Cl`, the growth is 107%.

Take `Nc1cc2ccccc2c(O)c1O`: the growth is 90.2%.

On to `CC(C)N1CC(=O)N2CSCC2C1=O` (centres undefined), for which the growth was 121%.

In the case of `CCOC(=N)CC(=O)Nc1cccc(C)c1Cl`, the growth was 109%.

On to `Cc1cc2c(C(C)C)c(O)c(O)c(C=Nc3ccccc3[N+](=O)[O-])c2c(O)c1-c1c(C)cc2c(C(C)C)c(O)c(O)c(C=Nc3ccccc3[N+](=O)[O-])c2c1O`, for which the growth is 43.9%.

As for `Cc1cc(C(=O)NN)c(C#N)c(=O)[nH]1`, the growth is 95.3%.

In the case of `COC1OC(CO)C(OC)C(O)C1O` (centres undefined), the growth is 105%.

As to `CCOC(=O)/C(O)=C(\C=N\C(=S)Nc1ccc(Cl)c(Cl)c1)C(=O)OCC`, the growth was 104%.

For the compound `O=C(c1ccccc1)c1ccc(-c2ccc(O)cc2)cc1`, the growth was 59.7%.

In the case of `CC(=O)C1C(=O)C(=O)N(c2cccc([N+](=O)[O-])c2)C1=O` (centres undefined), the growth was 104%.

Regarding `CCOC(OCC)C(=O)c1ccccc1`, the growth is 103%.

For `Cc1ccc(O)c(N)c1`, the growth is 101%.

Take `COC(=O)c1ccccc1C(=O)c1c(C)cc(C)cc1C`: the growth is 103%.

For the compound `COc1cc(-c2ccc(NC(=O)CC(C)=O)c(OC)c2)ccc1NC(=O)CC(C)=O`, the growth was 101%.

In the case of `Oc1cccc(CNC2CCCCC2)c1`, the growth was 95%.

In the case of `COc1ccc(C(=O)C(=O)c2ccccc2)cc1`, the growth is 100%.

Take `CSc1cnc2ccccc2n1`: the growth was 99.5%.

`Nc1ccc2c(c1)Cc1cc(N)c(N)cc1-2`: the growth is 95.6%.

For `CCCCN(C(=O)CC)c1ccccc1`, the growth was 99.9%.

Consider `Nc1c(Br)cc(O)c2c1C(=O)c1ccccc1C2=O`, for which the growth is 95.2%.

With `CC(=O)N(C(C)=O)c1ccc(C)cc1`, the growth is 93.8%.

`Cc1cc(CC(=O)NCCO)n(CCO)c(=O)c1`: the growth is 103%.

Take `CCOC(=O)c1ccc(NC(C)=O)o1`: the growth is 97.1%.
